Assay outcomes as filed in PubChem.
The list is not random: actives were taken first. Their share in the collection is about 11%.
JMJD2A Tudor: JMJD2A Tudor domain (human) inhibition. AlphaScreen JMJD2A-Tudor / H3K4me3 peptide binding. Potency, µM (series often up to 114 µM), for the others: at the highest dose activity change, negative = inhibition, usual class: inhibitors. hit rate 4.4% among 390,000; further: on the % scale 0 is the no-effect control and ±100 the full control effect; nearly all actives have a fitted effect of over 50% in size
PLK1 PBD inh: inhibitors of human PLK1 polo-box domain binding; P53350; Plk1 PBD binding of FITC phosphopeptide, fluorescence polarization; Potency, µM, inactives show max response, negative = inhibition, actives largely listed as inhibitors; hit rate 2.8% among 360,000; AID 720504; further: series mostly up to about 57 µM; on the % scale 0 is the no-effect control and ±100 the full control effect; nearly all actives have a fitted effect of over 65% in size
BAZ2B block: inhibitors of human BAZ2B bromodomain | Q9UIF8 | AlphaScreen BAZ2B-H3K14Ac peptide displacement | Potency, µM (highest dose often 114 µM), for the others: at the top dose activity change, negative = inhibition, actives largely listed as inhibitors | hit rate 4.4% among 360,000 | AID 504333; further: on the % scale 0 is the no-effect control and ±100 the full control effect; nearly all actives have a fitted effect of over 60% in size
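BAZ2B 50 nM plus b-H3(5-23)K14Ac 50 nM, PBS pH 7.4/0.01% Tween-20, 30 min RT; compound added (max 110 uM), 30 min RT; streptavidin donor/Ni-chelate acceptor beads 10 ug/mL final, 20 min dark; AlphaScreen read.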
HP1b binding inh: blocks HP1-beta chromodomain binding to methylated histone tails; Potency, µM (titrated, usually from 114 µM), without a hit: top-dose activity change, negative = inhibition, most hits filed as inhibitors; AlphaScreen HP1-beta / biotin-H3K9me3 peptide binding; AID 540317; hit rate 0.56% among 390,000; further: nearly all actives have a fitted effect of over 70% in size
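AlphaScreen: HP1-beta (50 nM) preformed 30 min with biotin-H3(1-18)K9me3 peptide (50 nM) in PBS pH 7.4, 0.01% Tween-20. Compound added for 30 min at RT, then streptavidin donor/nickel chelate acceptor beads (10 ug/mL) for 30 min.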
VDR inh: blocks the human vitamin D receptor. VDR-SRC2-3 peptide fluorescence polarization, 2 h. hit rate 0.93% among 400,000. Potency, µM, inactives show max response, negative = inhibition, most hits filed as inhibitors. P11473; further: on the % scale 0 is the no-effect control and ±100 the full control effect
Target sequence (P11473 whole entry, looked up): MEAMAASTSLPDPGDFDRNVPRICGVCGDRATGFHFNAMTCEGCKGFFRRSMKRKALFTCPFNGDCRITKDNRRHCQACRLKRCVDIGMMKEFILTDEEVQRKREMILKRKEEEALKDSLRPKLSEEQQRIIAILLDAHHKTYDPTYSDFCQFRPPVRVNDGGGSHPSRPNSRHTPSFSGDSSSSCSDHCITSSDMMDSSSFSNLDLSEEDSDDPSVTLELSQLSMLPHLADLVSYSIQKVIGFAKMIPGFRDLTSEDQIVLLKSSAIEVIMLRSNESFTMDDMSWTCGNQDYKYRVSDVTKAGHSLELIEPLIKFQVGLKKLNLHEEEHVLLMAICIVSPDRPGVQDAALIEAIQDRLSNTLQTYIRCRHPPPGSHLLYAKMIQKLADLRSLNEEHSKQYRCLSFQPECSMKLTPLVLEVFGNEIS
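FP read-out; VDR + SRC2-3 coactivator peptide; 23 nl compound by pintool; 2 h RT incubation; reagents held at 4 deg C, protected from light.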
G9a inh: blocks human histone lysine methyltransferase G9a; Q96KQ7; Potency, µM (titrated, usually from 102 µM), for inactives: at the highest dose activity, negative = inhibition, most hits filed as inhibitors; G9a H3K9 monomethylation, AlphaScreen, 2 h; hit rate 8.8% among 350,000; AID 504332; further: on the % scale 0 is the no-effect control and ±100 the full control effect; nearly all actives have a fitted effect of over 75% in size
Target sequence (Q96KQ7 913-1193 limits assumed): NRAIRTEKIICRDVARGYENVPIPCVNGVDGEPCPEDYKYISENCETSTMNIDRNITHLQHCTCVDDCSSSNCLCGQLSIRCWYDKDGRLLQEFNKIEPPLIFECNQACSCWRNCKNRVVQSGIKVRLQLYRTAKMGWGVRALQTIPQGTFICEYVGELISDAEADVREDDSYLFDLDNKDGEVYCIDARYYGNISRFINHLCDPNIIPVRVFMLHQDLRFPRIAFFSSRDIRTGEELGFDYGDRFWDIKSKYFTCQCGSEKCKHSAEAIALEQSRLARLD
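Compounds were preincubated with 20 nM G9a for 15 min, after which biotinylated H3K9 peptide (500 nM) and SAM (20 uM) started a 2 h room-temperature reaction. Monomethylated product was quantified by antibody-based AlphaScreen chemiluminescence.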
Numbers without * were called inactive; ? = inconclusive; · = no result shown; ! = a repeat was not active; [ ] = dose if it differs, or a comment. The call rests on the fitted dose curve; in most records, active means well fitted curve in the direction sought with a large enough effect; inconclusive means small, poorly fitted or top-dose-only effect, or another doubt; inactive means no such curve, though single readings can be large; an effect the other way counts as inactive or inconclusive. Potency means the concentration at half of the fitted maximal effect.

SMILES | JMJD2A Tudor | PLK1 PBD inh | BAZ2B block | HP1b binding inh | VDR inh | G9a inh
O=C(Nc1ccc(N2CCOCC2)c(C(=O)O)c1)c1ccc(Br)cc1 | 71µM* | · | ? | 33% | 6% | -37%[59 µM]
CC(C)(O)C#Cc1ccc(C(=O)N2CCCC(CNS(=O)(=O)c3cccs3)C2)o1 (stereo not given) | -13% | 0% | -19% | 28% | 7% | 28µM*
COC(=O)c1sccc1NC(=O)C1C2C=CC(O2)C1C(=O)O (stereo not given) | ? | -8% | -1% | 54% | -2% | -17%[59 µM]
CC[n+]1ccc(/C=C/c2c[nH]c3ccccc23)cc1 | ? | 42% | -8% | 36% | -2% | ·
CCOc1ccc(NCc2ccccc2OCc2cccc(F)c2)cc1 | ? | -7% | ? | 3% | -1% | 10µM*
Cn1nnc2c(N3CCN(Cc4ccccc4)CC3)ncnc21 | -10% | · | · | 39% | -5% | ·
O=C/C(=C\Nc1ccccn1)c1nc2cc(Cl)ccc2o1 | -17% | 4% | 3% | 25% | 7% | ?
COc1cccc(CNC(=O)C(=O)NCC(c2ccco2)S(=O)(=O)c2cccs2)c1 (stereo not given) | -10% | · | 0% | 35% | 3% | 2%[59 µM]
CCc1ccc(N2CC(C(=O)N/N=C/c3ccccc3)CC2=O)cc1 (stereo not given) | ? | 27µM* | · | -6% | ? | ·
CC(=O)N1CCN(C(=O)c2cc(=O)c3ccccc3o2)CC1 | 8% | -3% | -1% | 7% | -6% | 4%
N=C(N)c1ccc(N=Nc2c(O)ccc3c2[nH]c2ccccc23)cc1 | 56µM* | -8% | · | 71µM* | 26% | ·
Cc1ccc(-c2cn(-c3ccccc3)c(SCC(N)=O)n2)cc1C | ? | -4% | 50µM* | -22% | -9% | ?
Fc1ccccc1/C=N/NC(=S)Nc1ccc(Cl)cc1Cl | -18% | -4% | 1% | 27% | -11% | 37%[59 µM]
COc1ccc(-c2cn(Cc3ccc(C(N)=O)cc3)c(CCN)n2)cc1 | ? | 4% | -30% | 11% | -9% | -3%[2.33 µM]
CCN1CCC2(CC1)N=C(c1ccc(F)cc1)C(=S)N2 | -12% | -14% | -4% | 43% | 6% | 11µM*
Cc1cc(C)cc(OCCOCCn2c(-c3ccc(Cl)cc3)nc3ccccc3c2=O)c1 | 8% | · | 77% | -5% | -101% | 100%[59 µM]
COC(=O)CCCC(=O)NC(C)c1cnn(-c2ccccc2C)c1C (stereo not given) | -8% | -20% | 3% | 25% | -15% | -3%
C/C(=N/Nc1ccccc1[N+](=O)[O-])c1ccc([N+](=O)[O-])cc1 | -19% | -10% | ? | 11% | -6% | -15%[2.33 µM]
COc1ccc(C(=O)COC(=O)CN2C(=O)C3C4CCC(C4)C3C2=O)cc1 (stereo not given) | 50µM* | 24µM* | -1% | 8% | -20% | 11%
CCN1C(=O)c2cccc3c(N)ccc(c23)C1=O | 3% | 3µM* | 3% | 58% | -11% | 50µM*
O=C(CN1CCN(S(=O)(=O)c2ccccc2F)CC1)N1CCc2ccccc2C1 | 0.79µM* | -6% | · | -26% | -16% | ·
CC12CCC(=O)N1C(C(=O)Nc1ccc(F)cc1)CS2 (stereo not given) | 1% | 1% | 4% | 18% | 7% | ·
COc1ccccc1OCC(=O)Nc1ccccn1 | -7% | -1% | 4% | 31% | -7% | 20µM*
Cn1c(SCC(=O)N/N=C/C=C/c2ccco2)nc2ccccc21 | ? | -23% | 45µM* | -14% | -16% | 7.1µM*
COc1ccc(S(=O)(=O)n2nc(C)cc2C)cc1OC | -5% | 3% | -3% | 37% | 11% | 24%[59 µM]
SMILES | JMJD2A Tudor | PLK1 PBD inh | BAZ2B block | HP1b binding inh | VDR inh | G9a inh
CCCCC/C=C\CC(O)/C=C/c1cccc(CC(O)CCCCO)n1 (stereo not given) | · | · | · | · | 50µM*! | 17µM*!
COc1cc(C)c(NC(=O)c2cc(C3CC3)nc3c2cnn3C(C)C)cc1OC | -36% | -6% | -11% | 0% | -1% | 11%[2.33 µM]
NC(CCC(=O)NCS(=O)(=O)O)C(=O)O (stereo not given) | · | · | · | · | 15% | 26%[12.7 µM]
S=C(c1cn(Cc2ccccc2)c2ccccc12)N1CCOCC1 | ? | -9% | ? | -13% | 21% | 25µM*
COc1cc(C)c(Cl)cc1S(=O)(=O)NC1CC(C)(C)NC(C)(C)C1 | · | · | -13% | · | · | 9%
O=C(NCc1ccc(F)cc1)C1CCCN(C(=O)Nc2ccc(F)cc2)C1 (stereo not given) | -13% | -4% | 11% | 19% | 16% | 17%
O=C(NCCCN1CCOCC1)c1ccc2c(c1)N(Cc1ccccc1)CCS2 | ? | -6% | ? | -4% | -5% | 0%[12.7 µM]
Cc1c(N=NC2=C(O)CCCC2=O)c(=O)n(-c2ccccc2)n1C | 14µM* | 2% | 22µM* | ? | 2% | 8.9µM*
CCNC(=S)N(CCc1c(C)[nH]c2ccc(F)cc12)Cc1cccnc1 | ? | 19µM* | -25% | ? | -29% | ?
COc1ccc(CCNc2oc(Cc3cccc4ccccc34)nc2C#N)cc1OC | ? | -3% | ? | ? | -6% | ?
O=C1CC(c2ccccc2)Cc2[nH]c(=O)c(C(=O)Nc3ccc(OC(F)(F)F)cc3)cc21 (stereo not given) | -8% | · | 1% | 26% | -13% | 10%[59 µM]
O=C(NCCc1ccccn1)C1CC(=O)N(Cc2ccccc2Cl)C1 (stereo not given) | -6% | -5% | 8% | 23% | -9% | 3%
C#CCOCCOCCOCCNc1nc(N2CCN(C(=O)Cn3cc(CC(C)O)nn3)CC2)nc(N2CCN(C(=O)[C@H](CCCCN)n3cc(CCCC)nn3)CC2)n1 (stereo not given in full) | -10% | 4% | · | 28% | 5% | ·
Cc1cccc(C(=O)Nc2cccc(C(=O)N/N=C/c3cccc(C)n3)c2)c1 | -22% | -11% | 9% | 4% | 5% | 7%
Cc1cc(C)cc(N(CC(=O)N2CCN(c3ccccc3)CC2)S(=O)(=O)c2c(C)noc2C)c1 | ? | 24µM* | -11% | 1% | -22% | ?
CCOc1ccc(CN2C(=O)c3ccccc3Sc3ccc(C(=O)NCCCN4CCOCC4)cc32)cc1 | -33% | -11% | 79µM* | -4% | ? | -37%[59 µM]
Cc1[nH]c2ccccc2c1/C=N/NC(N)=S | -25% | -9% | -34% | 1% | -3% | -26%[59 µM]
Cc1ccc2c(CN3CC(C)CC(C)C3)cc(=O)oc2c1 (stereo not given) | 3% | -2% | 14% | 53% | -7% | 5%
O=C(CN1CCCC1)Nc1ccc(Cl)cc1C(F)(F)F | ? | 24µM* | · | ? | -4% | 6%
